# Assay outcomes from PubChem BioAssay.
# The sample as a whole holds a higher share of hits than the screen did.
# GBA activity up = glucocerebrosidase activity enhancement; P04062; L444P Gaucher fibroblasts, 4-MU-glucoside fluorescence, 3 days; activation, % at 10 µM; 30,000 tested, 0.44% active; AID 784; in the data active = activation above about 65%;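 also: 0% = vehicle wells and 100% = positive control wells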
# Target sequence (P04062 whole entry L483P): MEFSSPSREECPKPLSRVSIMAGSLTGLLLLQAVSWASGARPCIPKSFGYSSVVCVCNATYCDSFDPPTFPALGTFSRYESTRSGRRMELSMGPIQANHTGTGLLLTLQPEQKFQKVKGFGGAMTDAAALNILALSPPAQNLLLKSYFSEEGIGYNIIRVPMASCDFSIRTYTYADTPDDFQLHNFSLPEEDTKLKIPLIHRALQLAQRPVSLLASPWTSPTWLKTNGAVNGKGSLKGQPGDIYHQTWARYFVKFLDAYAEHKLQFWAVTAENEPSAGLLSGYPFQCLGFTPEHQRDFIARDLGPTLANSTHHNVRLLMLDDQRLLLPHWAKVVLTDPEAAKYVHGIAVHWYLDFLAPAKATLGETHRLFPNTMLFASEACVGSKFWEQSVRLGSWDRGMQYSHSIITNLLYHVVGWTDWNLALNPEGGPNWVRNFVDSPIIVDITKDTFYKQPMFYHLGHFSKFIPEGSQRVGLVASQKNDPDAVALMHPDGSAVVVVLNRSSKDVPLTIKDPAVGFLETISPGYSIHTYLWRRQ
# * marks the source's active call; other numbers are inactive results.
SMILES,GBA activity up
Cc1ccc(C)n1-c1ccc(N2CCOCC2)cc1,-3
O=C(CCCC(=O)N1CCCc2ccccc21)N1CCCc2ccccc21,-11
CCOC(=O)c1nn(-c2ccccc2)c(=O)c(C#N)c1C,3
CCCCS(=O)(=O)Nc1ccc(C(=O)NCC2CCCO2)cc1 (stereo unspecified),-10
CN(C)c1nc2c(c(=O)[nH]c(=O)n2C)n1Cc1ccccc1Br,-9
O=C(NCCCn1ccnc1)Nc1ccc(Cl)c(Cl)c1,-3
COc1ccc(CNC(=O)C(C)OC(=O)c2cccn2C)cc1 (stereo unspecified),-8
Cc1ccc(NC(=O)CN(C)S(=O)(=O)c2cccc3nsnc23)cc1Cl,-39
Cn1c(COc2ccccc2)nnc1SCCC(=O)Nc1ccccc1,-13
CCN1C(=O)C(C)S/C1=N\S(=O)(=O)c1ccc(Cl)s1 (stereo unspecified),11
CCCC(=O)n1nc(-c2ccc(OC)cc2)nc1N,21
COCCNC(=O)C(c1ccccc1)N(CCOC)C(=O)Cn1nnc2ccccc21 (stereo unspecified),-7
COCCCn1c(SCC(=O)OC2CCCCC2)nnc1-c1ccco1,66*
Brc1ccc(C2=Nn3c(nnc3-c3cccnc3)SC2)s1,98*
O=S(=O)(NC1CC1)c1cccc(S(=O)(=O)N2CCCC2)c1,-17
COCCNC(=O)c1cn(C)c(=O)c2cc(OC)c(OC)cc12,-37
CC(=O)Oc1ccc(NC(=O)CSc2ccccc2)cc1,-9
COc1ccc2nc(C)c(C(=O)OCCN(C)C)cc2c1,-5
Cc1ccnc(NC(=O)CCc2c(C)nc3ncnn3c2C)c1,-35
COC(=O)CN1C(=O)C2(OCCCO2)c2cc(Br)ccc21,139*
CCOC(=O)N1CCN(C(=O)c2ccc3c(=O)n(Cc4ccc(OC)cc4)c(=S)[nH]c3c2)CC1,-35
O=C(CN(Cc1ccccc1)C(=O)c1ccco1)NCc1ccc(F)cc1,-16
CC(=O)OC(/C(O)=C(\C#N)c1nc2ccccc2[nH]1)c1ccccc1 (stereo unspecified),6
Cc1ccc(OCCCC(=O)Nc2ccc(S(=O)(=O)Nc3cc(C)on3)cc2)cc1,-15
COCCN(C(=O)Cn1nnc2ccccc21)C(C(=O)NC1CCCC1)c1cc(OC)ccc1OC (stereo unspecified),13
SMILES,GBA activity up
Cc1cc(C)n(CCc2nc3c4ccccc4n(CC(=O)Nc4ccc(Cl)cc4F)c(=O)n3n2)n1,19
COc1ccc(OC)c2[nH]c(=O)c(CCNC(=O)c3ccc(Br)o3)cc12,-27
CCCCN(CCCC)CCNC(=O)Cc1nc2c(c(=O)[nH]c(=O)n2C)n1C,0
O=C(NCc1ccc2c(c1)OCO2)c1ccc(C2SCC(=O)N2Cc2ccco2)cc1 (stereo unspecified),11
Cc1ccc2c(c1)[C@H]1OCC[C@H]1[C@@H](c1ccncc1)N2,72*
CC(C)(C)SCCNC(=O)c1ccc(NS(C)(=O)=O)cc1,-1
COCCn1c(SCC(=O)Nc2cccc(C(=O)OC)c2)nc2ccccc2c1=O,7
O=C(c1oc2ccccc2c1CSCc1ccccc1)N1CCN(c2ncccn2)CC1,-4
Cc1ccc(CN(CC(=O)NCCc2ccccc2)C(=O)CCCC(=O)Nc2cc(C)on2)cc1,-37
O=C1CSc2ccccc2N1Cc1ccc(F)cc1,37
CCOC(=O)COc1ccc(-c2nnc(-c3ccccc3)o2)cc1,78*
O=C(O)CN(Cc1ccccc1)S(=O)(=O)c1ccc(F)cc1,-41
Cc1ccc2c(c1)N(CC(=O)O)C(=O)CO2,-7
OC(COCC1CC=CCC1)Cn1cnc2ccccc21 (stereo unspecified),151*
ON1C2CCCCC2N(O)C1c1c(F)c(F)c(F)c(F)c1F (stereo unspecified),-10
CCCN(CCC)CCCNC(=O)c1cc2cc3ccc(OC)cc3nc2o1,48
CCSc1nnc(NC(=O)Cc2ccc(OC)c(S(=O)(=O)N3CCOCC3)c2)s1,-3
C=CCSC1=N/C(=C\c2ccsc2)C(=O)S1,402*
C=CCN(C(=O)Cn1nnc2ccccc21)C(C(=O)NCCOC)c1ccc(OC)cc1OC (stereo unspecified),93*
CC(C)(C)NC(=O)CSc1nncn1NCc1ccccc1,68*
O=S(=O)(NC1c2cccc3cccc(c23)C1N1CCN(CCO)CC1)c1ccccc1 (stereo unspecified),-22
N#Cc1c2n(c3c(=O)n(Cc4ccccc4Cl)cnc13)CCCCC2,68*
C=C(C)c1cccc(C(C)(C)NC(=O)NCCCn2ccnc2)c1,-16
COCCCn1c(SCC(=O)N2CCCCC2C)nnc1-c1ccco1 (stereo unspecified),-3
COc1cccc(NC(=O)C2CCCN2C(=O)Nc2cccc(F)c2)c1 (stereo unspecified),-38
SMILES,GBA activity up
COC(=O)c1cc(OC)c(OC)cc1NC(=O)c1ccoc1C,-7
Cc1cc(-c2nnc(SCC(=O)NC3CCCC3)o2)no1,-14
COc1ccc2cc3cc(C(=O)NCCc4ccc(OC)c(OC)c4)oc3nc2c1,-50
CN(C1=NC(=O)C(CC(=O)Nc2ccc(Br)cc2)S1)c1ccc(O)cc1 (stereo unspecified),3
O=S(=O)(NC1c2cccc3cccc(c23)C1N1CCNCC1)c1ccccc1 (stereo unspecified),74*
O=C(N1CCOCC1)N1CCN(c2ccccn2)CC1,15
CCOc1ccc(CCNS(=O)(=O)c2cnc[nH]2)cc1OCC,1
CCOC(=O)SC1=N/C(=C\c2ccc(N(C)C)cc2)C(=O)S1,10
c1ccc(-c2nn3c(-c4ccncc4)nnc3s2)nc1,-22
Cc1ccc(OCC(=O)Nc2cccc(-c3nnc(-c4ccccc4)o3)c2)cc1,9
CCOc1ccc2nc3c(cc2c1)CN(CCCO)C(=NCCOC)S3,6
O=C(CCS(=O)(=O)c1cccc2nonc12)N1CCCc2ccccc21,72*
O=C(CCN1C(=O)c2ccccc2S1(=O)=O)Nc1nc2c(s1)CCCC2,-6
Cc1ccc2c(c1)C1OCCC1C1N2C(=O)C2C(C(=O)O)C3C=CC21O3 (stereo unspecified),-46
CC1CN(S(=O)(=O)c2ccc(NC(=O)CCN3C(=O)c4ccccc4C3=O)cc2)CC(C)O1 (stereo unspecified),-39
Cc1cc(-c2nnc(SCc3cccnc3)o2)no1,86*
CCCn1c(N2CCN(CC(=O)c3c[nH]c4ccccc34)CC2)nc2c1c(=O)[nH]c(=O)n2C,-13
CCOC(=O)c1oc2c(CN3CCCCC3C)c(O)ccc2c(=O)c1-c1ccc(OC)c(OC)c1 (stereo unspecified),-24
Cc1nc(NC(=O)c2ccccc2)sc1-c1csc(NCc2ccco2)n1,1
CCCn1c(NC(=O)c2ccc(Cl)c(S(=O)(=O)N3CCCC3)c2)nc2ccccc21,-9
CC(C)C(=O)Nc1cccc(NC(=O)CCN2C(=O)c3ccccc3S2(=O)=O)c1,3
O=C(c1ccc(F)cc1)N1CCN(Cc2ccccc2Br)CC1,-17
O=C(Nc1ccccc1C(=O)N1CCN(c2ccccc2)CC1)c1ccco1,3
COc1cccc(NC(=O)C2C3C=CC4(O3)C2C(=O)N(C2CC2)C4C(=O)NC2CCCCC2C)c1 (stereo unspecified),-10
O=C(Nc1ccccc1-c1ccccc1)C1CCCN(c2ncccn2)C1 (stereo unspecified),-16
SMILES,GBA activity up
COc1ccccc1NC(=O)C1=C(C)NC2=C(C(=O)CCC2)C1c1ccc2c(c1)OCO2 (stereo unspecified),-27
O=C(NCCCn1ccnc1)Nc1ccc(Cl)cc1,122*
CN1CCN(C(=O)N2CCNC2=O)CC1,-42
O=C(O)CN1C(=O)CSc2ccccc21,-8
Cc1cc(C)cc(N2CCN(C(=O)N3CCOCC3)CC2)c1,72*
Cc1ccc2c(c1)C1C=CCC1C(C(=O)O)N2 (stereo unspecified),10
COc1ccc(OC)c(-n2c(-c3cccc(O)c3)n[nH]c2=S)c1,-8
CNC(=O)CN(c1cccc2ccccc12)S(C)(=O)=O,-31
